Data taken from PubChem BioAssay (EPA / NIEHS).
The source made the active and inactive calls. The calls were made as follows: active = hit-call score of the fitted dose curve at least 0.9, where 1 is the maximum; inactive = score below 0.9.

Assays:
Conditions in all cases: mRNA level, 48 h; actives raise or lower the signal
[1] = read-out: Cyclin D1 (CCND1), CCND1 (gene 595); experiment: LTEA_HepaRG_CCND1: Life Technologies and Expression Analysis (LTEA) Assay for Cyclin D1 (CCND1) using HepaRG (AID 2283451)
How it was run: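 Differentiated human HepaRG cells in serum-free induction medium were exposed 48 h to eight half-log concentrations up to 100 uM in 0.5% DMSO; mRNA quantified by TaqMan qRT-PCR, normalized to ACTB, GAPDH, POLR2A, fitted bidirectionally versus DMSO.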

[2] = read-out: catalase (CAT), CAT (gene 847); experiment: LTEA_HepaRG_CAT: Life Technologies and Expression Analysis (LTEA) Assay for catalase (CAT) using HepaRG (AID 2283452);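 as to AC50: TaqMan qRT-PCR signal normalized to ACTB GAPDH and POLR2A housekeeping genes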
How it was run: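 Expression of CAT was quantified by TaqMan qRT-PCR with ACTB/GAPDH/POLR2A normalization after 48 h chemical exposure of HepaRG. Eight-point half-log series, top 100 uM, in 0.5% DMSO; gain or loss fitted against vehicle.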

[3] = read-out: flavin-containing dimethylaniline monooxygenases 3 (FMO3), FMO3 (gene 2328); experiment: LTEA_HepaRG_FMO3: Life Technologies and Expression Analysis (LTEA) Assay for flavin-containing dimethylaniline monooxygenases 3 (FMO3) using HepaRG (AID 2283453)
How it was run: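 Eight-point concentration-response in serum-free HepaRG cultures (top 100 uM, 0.5% DMSO, 48 h). Read-out: FMO3 mRNA level normalized to three endogenous control genes, fitted bidirectionally versus vehicle.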

[4] = read-out: CFLAR gene, CFLAR (gene 8837); experiment: LTEA_HepaRG_CFLAR: Life Technologies and Expression Analysis (LTEA) Assay for CFLAR gene using HepaRG (AID 2283455)
How it was run: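 Transcript level by qRT-PCR (normalized to ACTB, GAPDH and POLR2A) after 48 h chemical exposure of HepaRG cells, top concentration 100 uM with half-log steps, 0.5% DMSO vehicle, duplicates; fitted bidirectionally against DMSO baseline.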

[5] = read-out: Forkhead box O1 (FOXO1), FOXO1 (gene 2308); experiment: LTEA_HepaRG_FOXO1: Life Technologies and Expression Analysis (LTEA) Assay for Forkhead box O1 (FOXO1) using HepaRG (AID 2283456)
How it was run: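 FOXO1 transcript quantified by qRT-PCR after 48 h chemical exposure (top 100 uM, half-log steps, 0.5% DMSO) of HepaRG cells, housekeeping-normalized (ACTB/GAPDH/POLR2A). Changes fitted in both directions relative to vehicle.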

[6] = read-out: growth arrest and DNA damage 45 (GADD45A), GADD45A (gene 1647); experiment: LTEA_HepaRG_GADD45A: Life Technologies and Expression Analysis (LTEA) Assay for growth arrest and DNA damage 45 (GADD45A) using HepaRG (AID 2283458)
How it was run: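 Eight-point concentration-response in HepaRG cells: 48 h chemical exposure, 0.5% DMSO vehicle, top dose 100 uM. Normalized qRT-PCR mRNA readout with bidirectional fitting relative to DMSO.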

[7] = read-out: Forkhead box O3 (FOXO3), FOXO3 (gene 2309); experiment: LTEA_HepaRG_FOXO3: Life Technologies and Expression Analysis (LTEA) Assay for Forkhead box O3 (FOXO3) using HepaRG (AID 2283459)
How it was run: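 FOXO3 transcript measured by qRT-PCR (normalized to ACTB, GAPDH, POLR2A) after 48 h exposure of HepaRG cells in serum-free induction medium. Duplicates, eight half-log concentrations up to 100 uM, 0.5% DMSO; gain or loss fitted against DMSO.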

[8] = read-out: ABC Transporter (ABCB1), ABCB1 (gene 5243); experiment: LTEA_HepaRG_ABCB1: Life Technologies and Expression Analysis (LTEA) Assay for ABC Transporter (ABCB1) using HepaRG (AID 2283460)
How it was run: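 ABCB1 transcript level measured by TaqMan qRT-PCR against three housekeeping genes after 48 h chemical exposure of differentiated HepaRG cells. Top concentration 100 uM, half-log steps, eight points, 0.5% DMSO vehicle; bidirectional fit relative to DMSO.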

[9] = read-out: Cytochrome P450 (CYP1A1), CYP1A1 (gene 1543); experiment: LTEA_HepaRG_CYP1A1: Life Technologies and Expression Analysis (LTEA) Assay for Cytochrome P450 (CYP1A1) using HepaRG (AID 2283454)
How it was run: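 Differentiated HepaRG cells in serum-free induction medium were exposed in duplicate for 48 h to eight half-log concentrations up to 100 uM in 0.5% DMSO. CYP1A1 mRNA was quantified by TaqMan qRT-PCR, normalized to ACTB, GAPDH and POLR2A.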

Compound	outcome [1]	outcome [2]	outcome [3]	outcome [4]	outcome [5]	outcome [6]	outcome [7]	outcome [8]	AC50 [9]	AC50 [3]	AC50 [2]	AC50 [5]	AC50 [6]	AC50 [8]	AC50 [7]
CC(C)=CCC/C(C)=C\CO	inactive	inactive	inactive	inactive	inactive	inactive	inactive	inactive							
O=C(O)c1cccc(Oc2ccccc2)c1	inactive	inactive	inactive		inactive	inactive	inactive	inactive	37.9 µM (active)						
CCn1nc(Cc2ccccc2)cc1C1CCN(C[C@H]2C[C@H](N(C)[C@@H](C(=O)O)C(C)C)C[C@@H]2c2cccc(F)c2)CC1	inactive	inactive			inactive	inactive	inactive	inactive	83.9 µM (active)	50 µM (active)					
CCOC(=O)CC(CC(=O)OCC)(OC(C)=O)C(=O)OCC	inactive	inactive	inactive		inactive	inactive	inactive	inactive	70.5 µM (active)						
O=C1OC(=O)C2C3C=CC(C3)C12 (configuration not stated)	inactive	inactive	inactive		inactive	inactive	inactive	inactive	84.5 µM (active)						
CN(C)c1ccc(Cc2ccc(N(C)C)cc2)cc1	inactive	inactive			inactive	inactive	inactive	inactive	13.2 µM (active)	83.1 µM (active)					
O=C(CCCCCCCCc1cccnc1)N1CCC(C=C(c2ccccc2)c2ccccc2)CC1	inactive						inactive		32.6 µM (active)	29.6 µM (active)	22.5 µM (active)	12.4 µM (active)	26.9 µM (active)	30.7 µM (active)	
Cn1cnc([N+](=O)[O-])c1Sc1ncnc2nc[nH]c12	inactive					inactive		inactive	34.8 µM (active)	17.5 µM (active)	1.69 µM (active)	5.19 µM (active)			4.06 µM (active)
COc1ccc(-n2nc(C(F)F)cc2-c2ccc(S(C)=O)cc2)cc1 (configuration not stated)	inactive	inactive	inactive		inactive	inactive	inactive	inactive	60.3 µM (active)						
CC(=O)OCCC(C)C	inactive	inactive	inactive		inactive	inactive	inactive	inactive	73.2 µM (active)						
O=P(OC(CCl)CCl)(OC(CCl)CCl)OC(CCl)CCl	inactive				inactive		inactive		13.1 µM (active)	63.8 µM (active)	50 µM (active)		0.21 µM (active)	78.8 µM (active)	
Nc1cccc(N)c1	inactive	inactive	inactive		inactive	inactive	inactive	inactive	50 µM (active)						
O=C(NS(=O)(=O)/C=C/c1ccccc1)c1ccc(F)cc1Cl	inactive	inactive	inactive		inactive	inactive	inactive		50 µM (active)					10.8 µM (active)	
CC(C)=CCC/C(C)=C/CO	inactive	inactive	inactive		inactive	inactive	inactive	inactive							
CC(C)CCCCCCOC(=O)c1ccc(C(=O)OCCCCCCC(C)C)c(C(=O)OCCCCCCC(C)C)c1	inactive	inactive	inactive		inactive	inactive	inactive	inactive	50 µM (active)						
CC[C@H]1CC[C@H](NCc2cc3c(cc2OC)[C@H]2C[C@H]2C(=O)N3C)[C@H](c2ccccc2)N1	inactive	inactive	inactive		inactive	inactive	inactive	inactive	37.6 µM (active)						
